The results in this text go back to PubChem BioAssay (EPA / NIEHS).

Calls of active or inactive are those of the source. Rule for the calls: active = hit-call score of the fitted dose curve at least 0.9, where 1 is the maximum; inactive = score below 0.9.

Usually AC50 stands for the concentration at which the activity in the assay is half-maximal.

A short description of the assay: CCTE_Shafer_MEA_acute_interburst_interval_mean: CCTE's Neural Acute Assay for Mean Interburst Interval, Shafer Lab (AID 2284016).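 Note: percent change of mean interburst interval versus each well's own pre-dose baseline.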 The protocol:
CCTE_Shafer_MEA_acute assay is conducted using Axion Biosystems 48 well microelectrode array (MEA) plates and Maestro recording system. Each well of the MEA plate contains a grid of 16 microelectrodes embedded in the culture surface. Electrically active cells, such as neurons, can be cultured over the electrodes, and electrical activity in these cells can be recorded extracellularly. The spontaneous firing of neurons is captured from each electrode on a microsecond timescale providing both temporally and spatially precise data. […] The CCTE_Shafer_MEA_acute assay uses primary cultures of rat cortical neurons. As these cultures mature over time, neural networks develop functional activity and form cohesive networks in which electrical activity can be highly coordinated. Baseline 40-minute recordings are made on days post-plating 13 or 15, followed by a secondary 40-minute recording after chemical exposure.CCTE_Shafer_MEA_acute_interburst_interval_mean is a component of the CCTE_Shafer_MEA_acute assay. It measures the average time between the start of consecutive single-electrode bursts (temporally-clustered groups of action potential firing) during a recording in a microelectrode array (MEA) using Axion Biosystems Maestro 768 channel amplifier with the AxIS adaptive spike detector. The recordings before and after chemical treatment are used to calculate a percent change in the mean inter-burst interval in each well.Data from the assay component CCTE_Shafer_MEA_acute_interburst_interval_mean was analyzed into 1 assay endpoint. This assay endpoint, CCTE_Shafer_MEA_acute_interburst_interval_mean, was analyzed in the negative analysis fitting direction relative to DMSO as the negative control and baseline of activity. Using a type of functional reporter, gain or loss-of-signal activity can be used to understand electrical activity.
Spontaneous activity in the cortical cultures was recorded using an Axion Biosystems Maestro 768 channel amplifier and Axion Integrated Studios (AxIS) v1.8 (or later) software. The amplifier recorded from all channels simultaneously (gain = 1200 x; sampling rate = 12.5 kHz/channel): raw signals were filtered with a Butterworth band-pass filter (300-5000 Hz), which filters out slower local field potentials leaving only fast potentials, i.e., "spikes", arising from extracellular currents associated with action potentials (Pine 2006; Wheeler and Nam 2011). On-line spike detection of filtered signals was conducted with the AxIS adaptive spike detector, using a threshold of 8x the root mean squared (rms) noise on each channel. Any electrodes with rms noise levels greater than 5 uV were grounded (e.g., no data were recorded). Once grounded, an electrode was grounded for the duration of the experiment. All recordings were conducted at 37 C. Wells were deemed usable if on the day of the exposure >/= 10 electrodes were active (defined as >/= 5 spikes/min). On DIV 13 or 15, a minimum of three wells from one cortical culture preparation were treated with each compound (0.03-40 uM). Prior to recording baseline activity, each mwMEA plate was placed in the Maestro at 37 C and allowed to sit for 20 min while firing rates stabilized. Baseline activity (40 min) was recorded before the addition of each compound. An additional 40 min of spontaneous activity was recorded in the presence of each compound. Changes in network parameters relative to baseline were assessed following compound treatment.
On to `CC(C)(c1ccc(O)cc1)c1ccc(O)cc1`, for which the compound was classed as inactive. On the same count and under the same terms, with `N#CSCSc1nc2ccccc2s1` the entry was “inactive”; with `CSC(=O)c1cccc2nnsc12`, “inactive”; with `O=C(c1ccccc1)C1CCCCC1`, “inactive”. With `Oc1ccc(C(c2ccc(O)cc2)C(Cl)(Cl)Cl)cc1`, the half-maximal activity concentration (AC50) was 7.4 µM (active).

As for `C=CCOC(Cn1ccnc1)c1ccc(Cl)cc1Cl` (centres undefined), the compound was classed as inactive.

Consider `CCNc1nc(N)nc(Cl)n1`, for which the compound was called inactive. On to `CCCCC(CC)CN1C(=O)C2C3C=CC(C3)C2C1=O` (centres undefined), for which the call was inactive. For `CC1(C)C(C=C(Cl)Cl)C1C(=O)OCc1cccc(Oc2ccccc2)c1` (centres undefined), the result was inactive. Take `O=C(O)c1ccccc1`: the compound was classed as inactive. Consider `Cc1nn(C)c(Oc2ccccc2)c1C=NOCc1ccc(C(=O)OC(C)(C)C)cc1`, for which the AC50 was 0.003 µM (active).

For `CC(C)(C)[C@@H](O)[C@@H](Cc1ccc(Cl)cc1)n1cncn1`, the compound was called inactive.

For `O=C(Nc1ccc([N+](=O)[O-])cc1Cl)c1cc(Cl)ccc1O`, the AC50 was 0.183 µM (active). With `COC(=O)c1ccccc1C(=O)O`, the call was inactive. For the compound `OB(O)O`, the call was inactive. Regarding `CC(C)CCCCCCc1ccc(O)cc1`, the AC50 is 7.29 µM (active). As to `C#CCOC(=O)[C@@H](C)Oc1ccc(Oc2ncc(Cl)cc2F)cc1`, the compound was classed as inactive.

`O=C(c1ccc(O)cc1O)c1ccc(O)cc1O`: the call was inactive. With `CCCN(CCC)c1c([N+](=O)[O-])cc(C(F)(F)F)c(N)c1[N+](=O)[O-]`, the result was inactive.
